# Laboratory results reported in PMC4552634, “A New Set of Chemical Starting Points with Plasmodium falciparum Transmission-Blocking Potential for Antimalarial Drug Discovery” (PLoS ONE, 2015).
# Like-named read-outs stand apart in the source and are kept apart here. Hit rate of the full screen: of about 13,000 compounds, about 3,200 (25%) showed an effect of 50% or more. Some of the results follow.
# Tested on: P. falciparum stage V gametocytes
# Parameters: BacTiter-Glo ATP luminescence viability of purified stage V gametocytes in 384-well plates, per cent inhibition versus DMSO
# Conditions: 48 h, 5 µM, inhibitor
structure (smiles),measurement,setting,value
Clc1ccc(CNCC2CCN(CC3CCCCC3)CC2)cc1Cl [TCMDC-139467],% Inhibition,,-4.599%
COc1cc(Cc2cnc(N)nc2N)cc(OCCCOc2ccccc2)c1OC [TCMDC-137687],% Inhibition,,38.19%
CC1CN(c2cccc3c2nc(-c2cncc(C#N)c2)n3CCNCc2ccccc2)CC(C)O1 (stereo not drawn) [TCMDC-133411],% Inhibition,,66.36%
CC(=O)c1c(CC(=O)O)c2ccccc2n1O [TCMDC-131414],% Inhibition,,58.24%
COc1ccc2c(CCNc3nc(SC)ncc3C(=O)NCCc3ccc(F)cc3)c[nH]c2c1 [TCMDC-136796],% Inhibition,,55%
CCNc1cc(C(=O)N[C@@H](Cc2ccc(F)c(F)c2)[C@H](O)CNCc2cccc(OC)c2)cc(N2CCCCS2(=O)=O)c1 [TCMDC-135059],% Inhibition,,-18.05%
Cc1[nH]cnc1-c1cccc(NC(=O)c2cc3ccccc3s2)c1 [TCMDC-140418],% Inhibition,,-4.001%
CCCc1ccc(NC(=O)c2ccc(CN3CCCN(Cc4cccc(O)c4)CC3)cc2)cc1 [TCMDC-136421],% Inhibition,,2.458%
NC1CCCN(Cc2ccc(-c3ccc(-c4nc5ccccc5[nH]4)s3)cc2)C1 (stereo not drawn) [TCMDC-133849],% Inhibition,,41.97%
CS(=O)(=O)Nc1ccc2[nH]cc(C3CC4CCC(C3)N4CC3CCC(NC(=O)/C=C/c4ccc(Cl)c(Cl)c4)CC3)c2c1 (stereo not drawn) [TCMDC-139807],% Inhibition,,14.27%
COc1ccc2nccc([C@@H](O)CN3CCC(NCc4ccc5nsnc5c4)CC3)c2c1 [TCMDC-140928],% Inhibition,,4.203%
Cc1nnc2c(NC(=O)NC(C)C)cc3cc(-c4ccc(CN5CCCCC5)cc4)ccc3n12 [TCMDC-136738],% Inhibition,,50.46%
N=C(N)c1ccc2[nH]c(-c3cc4cc(C(=N)N)ccc4o3)cc2c1 [TCMDC-137436],% Inhibition,,-17.43%
CC1(C)N=C(N)N=C(N)N1OCc1cccs1 [TCMDC-131654],% Inhibition,,20.54%
O=C(/C=C/c1ccc(Cl)c(Cl)c1)NCCCCN1CCCN(C(=O)Nc2ccc(C(F)(F)F)cc2)CC1 [TCMDC-135930],% Inhibition,,-28.77%
CC1CN(c2cnn(Cc3cccc(NC(=O)Nc4ccc(-c5ccccc5)cc4)c3)c(=O)c2Cl)CC(C)N1 (stereo not drawn) [TCMDC-141935],% Inhibition,,-13.22%
O=C(/C=C/c1ccc(Cl)c(Cl)c1)NC1CCN(Cc2cccc(O)c2)CC1 [TCMDC-141738],% Inhibition,,-9.136%
CCCCCCc1cc2cc(-c3csc(C=Cc4ccccc4)n3)c(=O)oc2cc1O [TCMDC-125662],% Inhibition,,-11.21%
CC(C)NCc1ccc(-c2ccc(NS(=O)(=O)c3cccc4cccnc34)cc2)cc1 [TCMDC-136476],% Inhibition,,32.43%
O=C1Nc2cccc3c2C1(CCCCN1CCC(c2c[nH]c4cc(C(F)(F)F)ccc24)CC1)CCC3 (stereo not drawn) [TCMDC-140465],% Inhibition,,121.5%
CC(=O)Nc1ccc(CN2CCC(NC(=O)c3ccc(-c4cccc(OC(C)C)c4)s3)CC2)cc1 [TCMDC-134335],% Inhibition,,1.059%
Cc1cccc2c(CON3C(N)=NC(N)=NC3(C)C)cccc12 [TCMDC-131325],% Inhibition,,30.52%
CC1(C)N=C(N)N=C(N)N1OCCCOc1cc(Cl)cc(Cl)c1 [TCMDC-131790],% Inhibition,,16.66%
CCOc1ccc(CCCON2C(N)=NC(N)=NC2(C)C)cc1 [TCMDC-131754],% Inhibition,,18.76%
COc1ccccc1-c1cccc2c(NC(=O)Nc3ccc4nccc(N5CCN(C)CC5)c4c3)ccnc12 [TCMDC-139384],% Inhibition,,-27.38%
Cc1c[nH]c2ccc(/C=C/C(=O)NC3CCC(CCN4CCc5ccc(C#N)cc5CC4)CC3)cc12 (stereo not drawn) [TCMDC-139669],% Inhibition,,1.674%
Cc1ccc(-c2ccc3c(c2)C=C(C(=O)NCC2CCN(CC4CCN(C(=O)/C=C/c5ccc(Cl)c(Cl)c5)CC4)CC2)CCC3)cc1 [TCMDC-140646],% Inhibition,,108.7%
COc1cccc(COCC(O)CN(CCc2ccccn2)C(=O)c2ccccc2F)c1 (stereo not drawn) [TCMDC-141311],% Inhibition,,5.48%
O=C(/C=C/c1cccc(Cl)c1)NC1CCC(CN2CCC(c3c[nH]c4ccccc34)CC2)CC1 (stereo not drawn) [TCMDC-139700],% Inhibition,% Inhibition,105.2%
CC(=O)N(C)C1CCN(Cc2ccc(-c3ccc(-c4nc5ccc(F)cc5[nH]4)s3)cc2)C1 (stereo not drawn) [TCMDC-133895],% Inhibition,,-2.042%
CCOC(=O)C(NC(=O)c1ccc([N+](=O)[O-])o1)C(C)C (stereo not drawn) [TCMDC-131607],% Inhibition,,14.28%
CCC(C)CN1C(=O)C(c2ccccc2)(c2ccccc2)N=C1N (stereo not drawn) [TCMDC-136799],% Inhibition,,-2.713%
COc1ccc2ncc(C#N)c(CCN3CCC(NCc4cnc5c(c4)OCCO5)CC3)c2n1 [TCMDC-135230],% Inhibition,,35.06%
CC(Sc1n[nH]c(-c2cccs2)n1)C(=O)c1c[nH]c2ccccc12 (stereo not drawn) [TCMDC-125010],% Inhibition,,53.42%
CN(C)CCCN1CCN(C(=O)c2cc3cc(-c4ccccc4)ccc3n2S(=O)(=O)c2ccccc2)CC1 [TCMDC-139103],% Inhibition,,17.27%
Cc1[nH]c(C)c(-c2ccc(CCc3ccc(C(F)(F)F)cc3)nc2)c(=O)c1Cl [TCMDC-136051],% Inhibition,,71.49%
COc1cc(NC(=O)/C=C/c2cccc3cc[nH]c23)ccc1OCCN(C(C)C)C(C)C [TCMDC-139962],% Inhibition,,14.04%
O=[N+]([O-])c1cccc(C(Nc2ccccn2)c2ccc3cccnc3c2O)c1 (stereo not drawn) [TCMDC-125725],% Inhibition,,107%
Cc1ccc(/C=C/C(=O)NCCCCCN2CCCN(C(=O)Nc3ccc(Cl)c(Cl)c3)CC2)cc1 [TCMDC-136111],% Inhibition,,-64.67%
CCC[C@@H]([C@@H](CC1CCCCC1)C(=O)N[C@H](C(=O)Nc1nccs1)[C@H](C)O)N(O)C=O [TCMDC-138142],% Inhibition,,-26.13%
CC(C)(C)c1ccc(Cc2cccc3nc(N)nc(N)c23)cc1 [TCMDC-137821],% Inhibition,,-51.22%
CC1(C)N=C(N)N=C(N)N1OCCc1ccc(N)cc1 [TCMDC-131632],% Inhibition,,14.77%
CS(=O)(=O)Nc1ccc2c(C3CCN(CCC4CCN(C(=O)/C=C/c5ccc(Cl)c(Cl)c5)CC4)CC3)c[nH]c2c1 [TCMDC-139956],% Inhibition,,32.42%
Cc1cc(-c2ccc(NC(=O)N3CCc4cc(Br)c(N5CCN(C)CC5)cc43)cc2)cc(C)n1 [TCMDC-139279],% Inhibition,,26.15%
O=C(COc1ccc(Cl)c(Cl)c1)NCCCCCN1CCCN(C(=O)Nc2ccc(Cl)c(Cl)c2)CC1 [TCMDC-136292],% Inhibition,,72.04%
O=C(NCCCNc1ccc2ccccc2n1)c1cc2c(Cl)cc(Cl)cc2[nH]1 [TCMDC-140378],% Inhibition,,3.853%
N#Cc1cccc(NC(=O)Nc2ccc3c(c2)CN(Cc2c[nH]c4ncccc24)C3)c1 [TCMDC-141757],% Inhibition,,5.913%
CS(=O)(=O)Nc1ccc2[nH]cc(C3CCN(CCCCCNC(=O)/C=C/c4ccc(Cl)c(Cl)c4)CC3)c2c1 [TCMDC-139325],% Inhibition,,-23.44%
Clc1ccc(CNc2nc(NCCc3cnc[nH]3)nc(Nc3ccc4c(c3)OCO4)n2)cc1 [TCMDC-139740],% Inhibition,,19.01%
Fc1cccc(Nc2nc(NCc3ccc(Cl)c(Cl)c3)nc(Nc3cccc(F)c3)n2)c1 [TCMDC-135139],% Inhibition,,55.91%
CCCCCCCCCCNCC(O)c1ccc(O)c(C(=O)OC)c1 (stereo not drawn) [TCMDC-132043],% Inhibition,,1.141%
COc1cc(/C=C/C(=O)NC2CCC(N3CCC(c4ccccc4C)CC3)CC2)cc(OC)c1 (stereo not drawn) [TCMDC-133516],% Inhibition,,-90.94%
O=C(/C=C/c1cccc(Cl)c1)NC1CCC(CN2CCC(c3c[nH]c4ccccc34)CC2)CC1 (stereo not drawn) [TCMDC-139715],% Inhibition,% Inhibition,101.4%
Cc1cc(Nc2cccc(C(F)(F)F)c2)nc(Nc2cccc(C(F)(F)F)c2)n1 [TCMDC-124213],% Inhibition,,-15.06%
Cc1cc(N[C@@H](Cc2ccccc2)C(=O)NCc2cccc(F)c2)nc(NCCc2ccccc2)n1 [TCMDC-134773],% Inhibition,,75.65%
CC(C)Cc1csc(NC(=O)C=Cc2ccco2)c1C(=O)O [TCMDC-125660],% Inhibition,,6.698%
COc1cccc(-c2cc(C(=O)NC3CCC(N4CCC(c5ccccc5C)CC4)CC3)[nH]n2)c1 (stereo not drawn) [TCMDC-133532],% Inhibition,,73.16%
COc1ccc(Cl)cc1N1CCN(CCCNC(=O)c2ccc(-c3nc4cc(Cl)c(Cl)cc4[nH]3)c(C)c2)CC1 [TCMDC-140082],% Inhibition,,-14.21%
Fc1ccc2[nH]c(-c3cccc(-c4ccc(CNCc5cnn(-c6ccccc6)n5)cc4)c3)nc2c1.O=C(O)C(F)(F)F [TCMDC-132973],% Inhibition,,-12.58%
CC(C)(C)c1ccc(O)c(CNC2CCCCC2)c1 [TCMDC-125856],% Inhibition,,17.68%
COCCn1c(-c2cccc(Cl)c2)nn(-c2ccc([N+](=O)[O-])cc2Cl)c1=S [TCMDC-135130],% Inhibition,,91.77%
Cc1cc(N[C@@H](CC(C)C)C(=O)NCCCOC(C)C)nc(NCCc2ccc(F)cc2)n1 [TCMDC-134868],% Inhibition,,54.17%
O=C(CSc1n[nH]c(=O)n1Cc1ccccc1)Nc1ccccc1-c1ccccc1 [TCMDC-123557],% Inhibition,,0.01985%
N#Cc1cc(N(CCCOc2cccc(OC(F)(F)F)c2)Cc2ccccc2C(F)(F)F)ccc1C(F)(F)F [TCMDC-132783],% Inhibition,,-11.19%
COc1ccc2nccc([C@@H](O)CN3CCC(NC(=O)c4ccc(-c5ccccc5)s4)CC3)c2c1 [TCMDC-141106],% Inhibition,,10.46%
CC1(C)N=C(N)N=C(N)N1OCCCOc1c(Cl)cc(Cl)cc1Cl [TCMDC-131623],% Inhibition,,-2.968%
O=C(NCCN1CCOCC1)c1csc(C2CCCN(C(=O)c3ccc(O)c(-c4cc(Cl)cc(Cl)c4)c3)C2)n1 (stereo not drawn) [TCMDC-140155],% Inhibition,,11.07%
CC(C)S(=O)(=O)N1CCN(Cc2ccc3c(c2)nc(NC(=O)c2ccsc2)n3C[C@H](O)c2ccccc2)CC1 [TCMDC-138569],% Inhibition,,-9.312%
O=C(/C=C/c1cccc(C(F)(F)F)c1)NCCCCCN1CCN(C(=O)Nc2ccc(Cl)c(Cl)c2)CC1 [TCMDC-135794],% Inhibition,,-9.962%
